In all, about 2,300 sequences were measured (“median log2 fold change of GCK-ALFA target abundance (FLAG IP / Myc IP barcode read proportion)”: median about 0.095, lowest 2% from about -0.47 on). The sample as a whole holds a higher share of the lowest values than the screen did.
B1: LC3A_6_2066 (protein)
chain: KLYKITIDILLKSEKPEEALKVAKEIAEEIRKFAEEINKEYNGAVKKLEIKIEEIDGEVFLTIEIVAEEKAVNEIIDKVDEIVEENKEYVAASMISVEEL
B2: LC3A_28_724 (protein)
chain: NRLEASIAAALARARALAAAGESDVIEITIPGDATEEDIERVIEALEEIAAITADLPRTDIVINVEGGVKQEHIDRLADAAEAIEARYPNVTVIIALDEE
B3: LC3A_55_2007 (protein)
chain: MEVFIFITENAETGEILALEVEVDSDPERLLEALRAAGEELAAELFRLANGRRLDEEEMAEIKARYSPEEVRAAVEALIAVLESLPDVKVSVLIELEEEE
B4: LC3A_13_341 (protein)
chain: TVTLEVETAEELRERGFAALAAHPGETIRITVTVRDEEEAEAIAEVLAELVRAAAEAGSDLEITIRGPRDLVLYVALEVGSEAYEHIDKVTVTITEEVVE
B5: LC3A_147_449 (protein)
chain: MLYEITVDALFKNDPALAEEVAEQLKAIAEKHGGEVEVEFEEEQVSPTTTEYFLNVTITFEDKAKAQAAETEIAALLDETAAKHPDKFLGAILSFEEVEP
B6: LC3A_3_1611 (protein)
chain: MEELIERELERLREAGFSPEVLEEARKVLEALAEKGYRRAIEKLTEELLKLKDVDPELVIEALREILRIVTEEDLSEEEVIEEIEREFRVVRLESEIIEL
B7: LC3A_free_8_2519 (protein)
chain: KSKAFAQRVVAILEELEKEIVKLLKEKGASRLDILEAELLIGSIIAEVISLQDKSPEEIIKAVKEGLKELVEELEKYKEEVKKLAEEALKKIEAAKKELE
B8: LC3A_3_1395 (protein)
chain: FEEIRKETIEYLKKAGKSEEVIKAAEEALELLEKRGYLEAAKTFLEELKKMKDVSDELLLWFLNEVINYLKTNDDDEETVIKKIKEFATIVKNESEIEEL
B9: LC3A_147_483 (protein)
chain: MRIDIDALIKGEETVEEFIERLEEKKEELEEEGVEVELEIEVEEVEEGVYYLKVTVTIKAETKEKEKEAADKIIDTIEEFEEENKDKVLGVLISVEEIEE
B10: LC3A_28_1260 (protein)
chain: SELEKNIEAAIAEVKEAVAKGEEAVVTIKVPAGITEEEVEKVIETMEKIAELGKSLPSVTIIVDVEKGVKQEHIDKLVDKGEELEKKYPNLTVIFALEEE
B11: LC3A_45_1982 (protein)
chain: MWEATIDLLVPRELAEEAYAILKEAGAELVARHGDDLKVDWDALDASYEASRDEEEVYLRLNIYHPDKQVALDSAVEIVDRLEERLGRKVAAIISVKEVP
B12: LC3A_23_600 (protein)
chain: MVTVEADHVVKNDPELAEEKTKKLLEEIKKILEKNKDYIKDYKIEVEFYTDEDGNTVVRITVTVKVKDDPEKAQEIANELISAFDEILPDAVIAYDVEED
B13: LC3A_28_836 (protein)
chain: SFAEEEIKKAKKALEKAKETKEDVVVEVVIKSTMTPEEAQYIMDELEKEVSKLPKDVKVSIVFLAEEPVDPEVLQTIADGGDEIEEKYPNVTVIIALPEE
B14: LC3A_28_985 (protein)
chain: SAMEERLAAALAEAKAAAAAGEATVITIEVPSTATEEDIEKAVAALKEIGEILKGVKGSAIVVDLESGVPEEHIRKLADAGEEVEKANPDVSVIFALDED
B15: LC3A_141_362 (protein)
chain: AVKKKTYTYTATTYDEALKVAEEIGKEIKKFMEETGAEEVKVTVTITSYNEKTGEVTTETDTYTVTKENLDLFIEGLEIDLLSAFDKGADKIVVKVTIET
B16: LC3A_28_758 (protein)
chain: MDVAEIVAAAIAEAKAAAAAGEEAVIRIRVPAGATQEDIDKVIAGLEEIAEIRKDMKSTSIVIDIEAGVSQENIDKLIDAGEAIEKKYPNITVIFALDED
B17: LC3A_59_2012 (protein)
chain: REEVREWVEKIYEAYDDVEKFYELVKKAYEELKKKYSDEELLKLVKEEVERLIKEGKDPRKMKAIYESFKAVIEIKDEEKQKEEIRLIILESEIEEIDEE
B18: LC3A_3_1808 (protein)
chain: MEERLEEVIKLLKEAGHSEETIKAFLEAAEALKEKGYEEALETLLELARELVDLPSELLLEMFEDVLELVETSDDSEEEITERIREIASTYRHEAEIEEL
B19: LC3A_132_320 (protein)
chain: MEEKARRIREEILRLIEEAEENIDDLEKVEELVEEIRELARRAEEELTPEQVAEIFEEAAEKADEVSLKADEEGKEDVALLMDGLSVELAALSIRAEEKI
B20: LC3A_free_2_2172 (protein)
chain: MKYRVIIDALGKPEGIAKLVKTLVDLGIEVEVTTEDGTKMTATKETVEEVVKYLLSKKEEIYVELEAVTDKEKADKALDELEKVAEETGISYIVSIEELE
B21: LC3A_28_689 (protein)
chain: NYIEELKKKAEEILEEAAAKGEEAYIEIDFERPITPEEVEEIMDKLEEYIKKYKLKKVNIVINILSENQSQETIDTIMDKAEELEKRIPNVTVIIALPEN
B22: LC3A_3_1500 (protein)
chain: LEEAVERLLEALREAGVSEADIAEARELLEKAREYLTEESIEAITETVRRLAHLPPRLVAAAVLTLLETILEKKLNDEEVKEKAELLAETAESFAESDER
B23: LC3A_28_698 (protein)
chain: SRVDEDIERARKIAEEAIAKGEDALIELTIRPDTTAEDVDRILATIRELAEKMSKTGKLYVVVDVESGVDQANIDRIADELDKLMEEIPNLTAVIALDED
B24: LC3A_141_369 (protein)
chain: KTVTLKLELKNSSLDEVIEKMEELEEEVLKAYEELGGGKVKVTVTLTFKNSKTGETTVIKEEFEADKEELEMLLEGVLIEAASYRLTENADITVTVTLEA
B25: LC3A_28_725 (protein)
chain: NELEESIEKALKKAKELAEKGKSDVIEITIPGNATQEDIEKVIKALEEIAEIVKDLESVSIVIDVEGGVKQEHIDKLADKAEEIEKKYPNVTVIIALDED
B26: LC3A_free_0_2099 (protein)
chain: MTTVVEVLGIIDNENDKEAAEAIAEELKKLGKKLSEEKGWKVTVELKKVNGSYVITVTIEGKGMSIEEGLEIADEIADKIERLAKEHGVEVTIYTSVYEE
B27: LC3A_28_943 (protein)
chain: MSIEEDIEAALKEAKEAKKKGEPAVITITVKGTATQEEVDAVIKTIKEIAELLKDIKGSAIIVDIEAGVAQEHVDALMDTLDEIEKKYPNINAIAALDED
B28: LC3A_28_944 (protein)
chain: MTIEEEIEKALKEAKEAKAKKEPAVITITVKGDATEEEIEKVIETIKEIAELLKDIKGSAIIVDVEKGVKEEHINKLLDTLDEIEKKYPNISAIMALDED
B29: LC3A_3_1778 (protein)
chain: ADELIEELLEALREAGKSEETIEAAREVAERLRERGFDEALETFVREMRRLLDVPDDILLDMLEEVLELLETEDLSEEEVIERIEELARLARAEAEIEEL
B30: LC3A_132_256 (protein)
chain: SEELYERFLEEAKELIDKIVDALKAGKDPSPYIKELDELAEEAAEKLSLEELERLVEEAEEYAEERFAERLDPNDPEARRALDIVEMILDSALIEAELRA
B31: LC3A_132_258 (protein)
chain: SEEKKEEFLEKFKELIDKIVEALQAGQDPSPYLKELDELAEEAAEELSLEELEELVEEAEKYARERFAERLDPNDPEARRTLLIVEMILDSALIESELRA
B32: LC3A_28_714 (protein)
chain: SPLEESIKKALEEAKEAAKKGEEAVIEIKVEGEITEEETEKVQKAIEEIAEITKDLKSTTIIVDVDGKVPQEHINKILDKGEEVEKKYPNVTVIFALDEN
B33: LC3A_free_0_2103 (protein)
chain: SVTVVEVVAISKEKWSEEKAKKLKEAAEKLAKELEEKYGMETEVKLEEIDGRQVLTIKAKKEGMSIDEGLEIADYIADHLEEKAKELGVEVEIYESVYEE
B34: LC3A_3_1781 (protein)
chain: AEARIAELLAALEAAGASPETIAAVRAAAEALRARGYEEALATFVEEMRRLLGLPDEIRLAFAQEVLRLIEENDLSEEELTEEIRRLARLARLEAEIEEL
B35: LC3A_free_8_2489 (protein)
chain: KSQELANLASDLLDELEEEVEKKAKELGASELDILDLSLLIGSTIAEAYSLSDESPEKIIEAVREGLEELIERAKEISEELAKKVKELSEKILKELEEKA
B36: LC3A_3_1366 (protein)
chain: MEEKIEELLEYLKKEGKSEETLEAVRKTLEALIEKGYEEAAETFIELMKKLSHLPDELLLDFAKEVLEKVENEDLSEEELIEFIKEEAKIAENEAEIIEL
B37: LC3A_28_772 (protein)
chain: MDIKENAAKAIAEAKAAAAAGEEAVIEIKVPDGATEEDIEIVIKALEEIAEITKDMKSISVVIDVDGGVKQEHLDKLAKAAEEIEEKYPNVTVIIALDEN
B38: LC3A_free_39_2201 (protein)
chain: SEEEFEKYKEELLKLAEKEGEEALKEAKELLKEIEGNVNLAKTVLEEVKRAVEEGADVLELLKELLKLVKELKKEGKSEEEIIKEMKAKADVIINLIPID
B39: LC3A_28_1312 (protein)
chain: SKLKKQFEEAIKEVEAAAAAGEPVVVTIDITAEEAEKELEEILKLLEELAKVASKAPGATIIIDVDEDVKPENLKKIAEKAEELEKKYPNVTVIIAIEDK
B40: LC3A_127_171 (protein)
chain: ELEELLEEALEVAEELSELLEEEDYDFEEIEELTRELLELAKKILELDPRAEDALETAEEMLELLEEMKEADEAEQKELKEHLLMLTEGLIIELLGLQLK
B41: LC3A_free_39_2287 (protein)
chain: SEEELEEAVERLEELLEEIEGVSEEEKEIILEAARESLEMAKAILEALEELRRLGGDVAEAAREIAALIRELRAAGASLEERTAAVIEKARDLVNLIPID
B42: LC3A_132_291 (protein)
chain: QQEKAEELKKEIKEIVEEMKENIDDEEKVRKLLEELEKLMKRAEKELSPELLAEVFEELSELLEELSEEFDEAGKEDLALEADSLAIEAASLALRAKEKI
B43: LC3A_127_206 (protein)
chain: KEKELLKKAEKLAEKAEEAVDKIPKEGEKAREEAIKLLEELAKLLKQIPSLKEALEDTEQAIKLLKETAKLSPAEREETIEQISQIISGILIEIESELLK
B44: LC3A_free_46_2354 (protein)
chain: VEAKIEVDLLHEDEEVLKKAVEAIKEAAKKIAKKYGLKVEIKEKIEKLPDGSYFAEIEITLKGEDKETLEKAVNELINEIDEIAKKYDVAAIISYEIIEK

Each binder was assayed against MAP1LC3A, Q9H492 (assay: median log2 fold change of GCK-ALFA target abundance (FLAG IP / Myc IP barcode read proportion) (log2 ratio); each designed protein is fused to an ALFA-tag nanobody in HEK293 cells to bring the named protein to FLAG-tagged glucokinase (GCK); Myc marks an untargeted standard; higher = target protein stabilised (more abundant)). Settings: target protein: 3xFLAG-MCP-GCK-ALFA reporter; HEK293 landing pad (RPLP).
In short: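 An ALFA-nanobody-fused binder library was recombined into HEK293 landing-pad cells and induced with 2 μg mL^−1 doxycycline. Cells were transfected with a plasmid expressing a FLAG-tagged target and a Myc-tagged standard. After 48 h, lysates underwent anti-FLAG and anti-Myc immunoprecipitation, and circular RNA barcodes were reverse transcribed, amplified and sequenced. Target abundance is the per-binder median log2 ratio of FLAG to Myc barcode read proportions. Barcodes needed ≥10^−7 proportion in both replicates, binders ≥3 barcodes per replicate, and a 10^−6 pseudocount was added; the two replicates were pooled.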

Row | Binder | median log2 fold change
1 | B1 | -0.173
2 | B2 | 0.154
3 | B3 | 0.119
4 | B4 | 0.0625
5 | B5 | -0.603
6 | B6 | 0.132
7 | B7 | -0.243
8 | B8 | 0.436
9 | B9 | -0.904
10 | B10 | -0.13
11 | B11 | 0.0214
12 | B12 | -0.566
13 | B13 | 0.111
14 | B14 | -0.274
15 | B15 | -0.96
16 | B16 | 0.124
17 | B17 | 0.156
18 | B18 | 0.0777
19 | B19 | 0.104
20 | B20 | -8.53e-05
21 | B21 | -0.0908
22 | B22 | 0.0772

Row | Binder | median log2 fold change
23 | B23 | -0.304
24 | B24 | -0.618
25 | B25 | 0.164
26 | B26 | -0.379
27 | B27 | -0.355
28 | B28 | -0.897
29 | B29 | -0.0575
30 | B30 | -0.217
31 | B31 | -0.582
32 | B32 | 0.219
33 | B33 | 0.15
34 | B34 | 0.24
35 | B35 | 0.0352
36 | B36 | 0.0931
37 | B37 | 0.202
38 | B38 | 0.451
39 | B39 | -0.0764
40 | B40 | -0.77
41 | B41 | 0.257
42 | B42 | -0.27
43 | B43 | 0.148
44 | B44 | -1.38e-07
